12-hLO inh – qHTS Assay for Inhibitors of 12-hLO (12-human lipoxygenase); purified 12-hLO, xylenol orange hydroperoxide absorbance; 150,000 compounds, 0.12% hits; Polyunsaturated fatty acid lipoxygenase ALOX12 (Homo sapiens), P18054; Potency, µM (series often up to 57.1 µM), for inactives: at the highest dose activity change, negative = inhibition, usual class: inhibitors; note: potency is the fitted concentration of half-maximal effect; nearly all actives have a fitted effect of over 55% in size
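Hydroperoxide formation by human 12-lipoxygenase from 40 uM arachidonic acid was followed colorimetrically via ferric-xylenol orange complex, using the 573/405 nm absorbance ratio. Enzyme concentration was 150 nM, with 30 min reaction at room temperature.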
HPGD block – qHTS Assay for Inhibitors of HPGD (15-Hydroxyprostaglandin Dehydrogenase); purified HPGD, NADH fluorescence kinetic, PGE2 substrate; Potency, µM, for the others: top-dose activity change, negative = inhibition, hits mostly inhibitors; 150,000 compounds, 4.3% hits; AID 894, 2007; active = well fitted inhibition curve with a large enough effect, not every such curve was filed as active; inconclusive = small, poorly fitted or top-dose-only effect, or another doubt; inactive = no such curve, though single readings can be large or run the other way; note: potency is the fitted concentration of half-maximal effect
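20 nM HPGD preincubated 15 min at room temperature with compound in 50 mM Tris-HCl pH 8, 0.01% Tween 20. Started with 1 mM NAD+ and 30 uM prostaglandin E2; NADH fluorescence (360/450 nm) read 5 times over 30-s intervals, last minus first.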
GLA inh pH 4.5 – qHTS Assay for Inhibitors of Human alpha-Galactosidase at pH 4.5. purified enzyme, 4-MU-alpha-Gal fluorescence, pH 4.5. AID 1467, 2008. Alpha-galactosidase A (Homo sapiens), P06280. activity change, negative = inhibition, % at 105 µM. 230,000 tested, under 10 active;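 note: 0% = full activity with enzyme and -100% = basal without enzyme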
aGal spleen mod – qHTS Assay for Inhibitors and Activators of Human alpha-Galactosidase From Spleen Homogenate; human spleen homogenate, 4MU-alpha-Gal fluorescence, 40 min; Alpha-galactosidase A (Homo sapiens), P06280; 240,000 compounds, 0.008% hits; Potency, µM (titrated, usually from 80 µM), without a hit: at the top dose activity change, negative = inhibition, usual class: inhibitors;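 note: potency is the fitted concentration of half-maximal effect; 0% = enzyme with vehicle and -100% = no enzyme basal signal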
Target sequence (P06280 32-429 limits assumed): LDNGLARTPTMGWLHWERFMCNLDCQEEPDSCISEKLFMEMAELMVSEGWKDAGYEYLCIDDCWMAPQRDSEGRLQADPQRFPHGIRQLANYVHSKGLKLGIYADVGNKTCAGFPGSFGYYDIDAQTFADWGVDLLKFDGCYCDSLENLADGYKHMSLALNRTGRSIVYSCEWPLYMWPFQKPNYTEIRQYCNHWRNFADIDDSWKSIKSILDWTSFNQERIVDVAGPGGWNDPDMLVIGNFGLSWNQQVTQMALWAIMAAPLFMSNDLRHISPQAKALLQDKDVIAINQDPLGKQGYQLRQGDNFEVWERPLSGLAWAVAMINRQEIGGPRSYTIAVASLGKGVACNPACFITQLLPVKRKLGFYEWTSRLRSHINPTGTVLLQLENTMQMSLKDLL
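Fluorogenic readout (Ex 365/Em 440 nm) of 4-methylumbelliferone released from 1 mM 4-MU-alpha-galactoside by spleen homogenate, 40 min at 37C, pH 5.0. Data normalized to no-enzyme and enzyme controls; Hill-equation AC50 from compound titrations.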
PNC inhibitor – High Content Assay for Compounds that inhibit the Assembly of the Perinucleolar Compartment. PC3M PTB-GFP, PNC prevalence imaging, 16 h; stronger effect = lower value. activity change (PNC), negative = inhibition, % at 10 µM. AID 2417, 2010. 140,000 compounds, 3.1% hits;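 active = readout at or below -70, meaning at least 70% loss of cells showing the perinucleolar compartment, a nuclear body marking cancer cells; inconclusive = readout between -30 and a set limit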;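 note: plate controls were DMSO wells for no effect and camptothecin positive control wells for full effect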
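Compounds are pinned in duplicate onto adhered PC3M cells stably expressing GFP-tagged PTB and incubated 16 h at 37 C. Cells are then fixed, nuclei stained with Hoechst, and PNC-positive cells counted.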
ALDH1A1 inh – qHTS Assay for Inhibitors of Aldehyde Dehydrogenase 1 (ALDH1A1). Aldehyde dehydrogenase 1A1 (Homo sapiens), P00352. Purified ALDH1A1, NADH fluorescence, propionaldehyde substrate. Potency, µM (highest dose often 75.3 µM), for inactives: at the highest dose activity, negative = inhibition, most hits filed as inhibitors. 220,000 compounds, 7.3% hits. AID 1030, 2008; active = well fitted inhibition curve with a large enough effect, not every such curve was filed as active; inconclusive = small, poorly fitted or top-dose-only effect, or another doubt; inactive = no such curve, though single readings can be large or run the other way;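 note: potency is the fitted concentration of half-maximal effect; plate controls were no enzyme wells and a reference inhibitor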
The depositor's hits bear a star; u = inconclusive; x = not tested or not shown; [ ] = remark or other dose. The list is not random: actives were taken first. Their share in the collection is about 10%. Unless noted, calls come from the whole dose curve; as a rule, active = well fitted curve in the direction sought with a large enough effect; inconclusive = small, poorly fitted or top-dose-only effect, or another doubt; inactive = no such curve, though single readings can be large; an effect the other way counts as inactive or inconclusive. Unless noted, % is set by controls: 0 for no effect and ±100 for the full control effect.

SMILES	12-hLO inh	HPGD block	GLA inh pH 4.5	aGal spleen mod	PNC inhibitor	ALDH1A1 inh
CC1=C(/C=C/C(C)=C/C=C/C(C)=C/C=C/C=C(C)/C=C/C=C(C)/C=C/C2=C(C)C(=O)C(O)CC2(C)C)C(C)(C)CC(O)C1=O (stereo not given)	1.5%	-6.0%	7.3	0.0%	x	6.0%
CC1(C)CC(=O)C=C(N2CCN(C3=CC(=O)CC(C)(C)C3)CC2)C1	-7.1%	-10.9%	-14.1	5.4%	u	20µM*
Cn1c(=O)c(-c2ccccc2)nc2cnc(OCc3ccccc3)nc21	x	x	x	-23.2%	x	u
COc1ccc(N2C(=O)CC(N3CCCC4CCCCC43)C2=O)cc1 (stereo not given)	6.0%	-13.1%	-7.2	-0.5%	-23.9	8.91µM*
COc1ccc(N=c2oc3c(OC)cccc3cc2C(=O)NCc2ccco2)cc1OC	5.1%	-14.7%	-8.8	3.8%	14.7	0.355µM*
Cc1ccc(O)c(-c2cc(-c3ccccc3[N+](=O)[O-])[nH]n2)c1	-10.1%	4.47µM*	-24.5	-0.9%	4.1	11.1%
C=CCn1c(SCC(=O)NCC2CCCO2)nnc1-c1ccccc1 (stereo not given)	x	x	3.1	4.3%	x	5.2%
COc1ccc(-c2nc3c(c4c2C[C@H](c2ccccc2)OC4)CN(C(=O)Cc2cccs2)CC3)c(C)c1	-3.3%[11.4 µM]	-4.2%	-1.5	-14.0%[17.5 µM]	x	3.98µM*
O=S(=O)(NC1CCCCC1)c1cccc(-c2nnc(-c3ccccc3)o2)c1	-7.6%	17.8µM*	-14.3	-7.5%	35.1	u
C=C(C)CN1CCN(S(=O)(=O)c2ccc(C)c(N(C)S(=O)(=O)c3ccc(C)cc3)c2C)CC1	-0.7%	-25.4%	9.8	-5.8%	-27.0	-6.1%
S=P(c1ccc(N2CCOCC2)cc1N1CCOCC1)(N1CCOCC1)N1CCOCC1	-8.0%	25.1µM*	-3.3	9.9%	u	28.2µM*
CC1CC(C)CN(C(=O)/C(=C\c2ccccc2)c2ccccc2)C1 (stereo not given)	-1.7%	11.2µM*	-1.2	-4.4%	10.2	-9.1%
COc1ccc(OC)c(-n2c(CN3CCC(C(N)=O)CC3)nc3ccccc3c2=O)c1	-2.1%	-8.1%	-6.5	2.7%	u	20µM*
COc1cc([N+](=O)[O-])ccc1-c1ccc(C(=O)Nc2ccc(NC(C)=O)cc2)o1	-9.3%	28.2µM*	-5.2	-4.5%	58.2	0.891µM*
CC(=O)C1=C(O)C(=O)N(c2ccc(S(=O)(=O)Nc3nccs3)cc2)C1c1ccc(F)cc1 (stereo not given)	x	x	-1.2	-0.4%	x	x
C=CCn1c(SCC(=O)NC(=O)NCc2ccco2)nc2sc(CC)cc2c1=O	-6.8%	-14.0%	5.2	-17.2%	31.9	u
O=C(Cc1cccs1)Nc1cccc(-c2ccc3nncn3n2)c1	x	x	-7.5	-5.7%	x	u
CN(CC(=O)N1CCCC1)S(=O)(=O)c1ccc2ccccc2c1	x	x	3.5	-9.0%	x	u
COCCn1c(=O)c(-c2ccc(F)cc2)nc2cnc(Nc3cccc(OC)c3)nc21	x	x	x	8.9%	x	13.9%
Cc1ccc(C2NC(=O)NC(O)(C(F)(F)F)C2C(=O)c2cccs2)o1 (stereo not given)	-2.6%	-6.6%	-9.6	1.0%	-27.4	u
O=C(NCc1ccco1)c1ccc2c(c1)N(Cc1ccccc1)C(=O)CS2	-2.0%	-4.6%	5.2	-4.3%	-10.5	-0.1%
O=C(Nc1ccc(Cl)c(Cl)c1)c1ccc(Cl)c(Cl)c1	x	x	-8.3	13.9%	x	-7.5%
Cc1nc(NCc2ccccc2)c2nc(-c3ccccc3)n(C(C)CN(C)C)c2n1 (stereo not given)	-4.9%	-21.6%	-13.2	-0.2%	x	u
O=C(CCCCCN1C(=O)c2ccccc2C1=O)NC1CCCC1	-4.2%	4.47µM*	-1.9	1.9%	-0.6	u
C/C(=C\c1ccco1)C1C(C#N)=C(N)OC2=C1C(=O)CC(C)(C)C2 (stereo not given)	-3.8%	-16.3%	-1.4	-4.0%	41.0	12.6µM*
Cc1ccc(NCC(=O)c2ccccc2)cc1Cl	-2.7%	-25.1%	0.8	2.5%	1.8	20µM*
